# Laboratory results reported in PubChem BioAssay (Tox21).
# Results filed as inconclusive are left out. Values without a mark were called inactive. Active and inactive are the calls of the source. Calls come from the whole dose curve; as a rule, active = well fitted cell-killing curve with a large enough effect in the repeat runs; inconclusive = weak or mixed curves, or effect the other way; inactive = flat fitted curve, though single readings scatter.
# Experiment: qHTS assay to identify small molecule agonists of the sonic hedgehog signaling (Shh) pathway - cell viability counter screen (AID 1259366); note: nearly all actives have a fitted effect of over 50% in size
# Conditions: NIH/3T3 Gli1-Luc viability, CellTiter-Fluor, 24 h; series mostly up to 92.4 µM; viability change, negative = cytotoxic: at the top concentration
# Text: National Center for Advancing Translational Sciences [NCATS]
# NIH Chemical Genomics Center [NCGC]
# U.S. Environmental Protection Agency [EPA]
# National Institutes of Environmental Health Sciences [NIEHS]
# National Toxicology Program [NTP]
# U.S. Food and Drug Administration [FDA]
# The sonic hedgehog (Shh) pathway is essential for normal embryonic development. Dysregulation of the Shh pathway can cause severe developmental defects in organs. Therefore chemicals that interfere with the pathway are potential developmental toxicants. A cell line designated 3T3Gli1-Luc (DMB/OARSA/CFSAN/FDA, Laurel, MD), a NIH/3T3 derived clone containing stably integrated Gli1-Luc reporter is used to detect chemical interference of the Shh pathway, by changes in the expression of the firefly Luc gene under the control of the Gli1 transcriptional response element. This cell line was used to screen Tox21 libraries for identifying and prioritizing the potential developmental toxicants that interfere Shh pathway. The cytotoxicity of the compounds was tested in parallel by measuring the cell viability using CellTiter-Fluor assay system (Promega, Madison, WI) in the same wells.
# Tox21 Assay Protocol Summary:
# 3T3 Gli1-Luc cells were dispensed at 2,000 per well in 5uL of culture medium into white solid bottom 1536-well plates (Greiner Bio-One, Monroe, NC) using a Multidrop Combi (Thermo Scientific, Waltham, MA) dispenser. The assay plates were incubated at 37 C and 5% CO2 for 4hr, and then 23nL of compounds dissolved in DMSO and positive control were transferred using a Pintool station (Wako, San Diego, CA). The assay plates were incubated at 37C and 5% CO2 for 24hr. For viability read, after 23hr of compound treatment, 1uL of CellTiter-Fluor reagent (Promega Corporation, Madison, WI) was added to each well of the assay plates using Flying Reagent Dispenser (FRD, Aurora Discovery, San Diego, CA) and incubated the assay plates at 37C for 1hr. The fluorescence signal was quantified using a ViewLux plate reader (Perkin Elmer, Shelton, CT).
# % is set by controls: 0 for no effect and ±100 for the full control effect; potency is the fitted concentration of half-maximal effect.
Structure (SMILES),"viability change, negative = cytotoxic",Potency
c1ccoc1,-0.784%,–
COC(=O)C(Br)CBr (stereo not given),3.04%,–
C=CC(=O)OCC(C)C,0.599%,–
Cc1ccc(N)cc1C,-5.11%,–
CC1C(=O)C[C@]2(C(C)C)C[C@H]12 (stereo not given in full),0.811%,–
O=C(OC1CCCCC1)c1ccccc1C(=O)OC1CCCCC1,-23.9%,–
C#CCOC(C(=O)OCCN(C)C)(c1ccccc1)c1ccccc1,-3.01% [at 42.5 µM],–
C=C(C#N)CCC#N,2.02%,–
CC(O)(CS(=O)(=O)c1ccc(F)cc1)C(=O)Nc1ccc(C#N)c(C(F)(F)F)c1 (stereo not given),4.41% [at 42.5 µM],–
OC(c1ccc(Cl)cc1)(c1ccc(Cl)cc1)c1cccnc1,-6.41%,–
CCCCN(N=O)C(=N)N[N+](=O)[O-],-7.31%,–
Clc1cccc2ccccc12,-0.308%,–
Cl/C=C\C[N+]12CN3CN(CN(C3)C1)C2,-5.67%,–
CC(C)(C)C(O)C(Oc1ccc(Cl)cc1)n1cncn1 (stereo not given),-4.84%,–
O=C(NC(=O)c1c(F)cccc1F)Nc1cc(Cl)c(Oc2ncc(C(F)(F)F)cc2Cl)c(Cl)c1,-4.81%,–
CC(C)N(CCC(C(N)=O)(c1ccccc1)c1ccccn1)C(C)C (stereo not given),7.37% [at 42.5 µM],–
CCCCC(CC)COP(=O)(Oc1ccccc1)Oc1ccccc1 (stereo not given),-0.297%,–
O=C(N[C@H](c1ccccc1)[C@@H]1CN2CCC1CC2)c1c(Cl)ccc(C(F)(F)F)c1Cl,–,39.2 µM (active)
CCCN(CCC)c1c([N+](=O)[O-])cc(S(C)(=O)=O)cc1[N+](=O)[O-],-17.3%,–
O=C(Nc1ccccc1)Nc1cnns1,-3.92%,–

Structure (SMILES),"viability change, negative = cytotoxic",Potency
O=C(CBr)c1ccccc1,-9.16%,–
CCCCN=C=O,20.6%,–
O=C(C(Cl)(Cl)Cl)C(Cl)(Cl)Cl,5.23%,–
CCCCOC(=O)c1ccccc1C(=O)OCc1ccccc1,-9.51%,–
COCC(C)N(C(=O)CCl)c1c(C)csc1C (stereo not given),-3.25%,–
O=S1OC[C@@H]2[C@H](CO1)[C@]1(Cl)C(Cl)=C(Cl)[C@@]2(Cl)C1(Cl)Cl (stereo not given in full),-18.5%,–
S=C=NCc1ccccc1,16.3%,–
CCOC(=O)C(Cl)C(C)=O (stereo not given),-0.617%,–
C=CC(=O)OC,-5.46%,–
NNC(=O)c1cccnc1,-8.05%,–
N#Cc1ccc(Cl)cc1,-1.56%,–
[CH3][Sn]([CH3])([Cl])[Cl],-22.8%,–
O=C(O)C(F)(F)C(F)(F)C(F)(F)C(F)(F)C(F)(F)C(F)(F)C(F)(F)C(F)(F)C(F)(F)F,3.86%,–
CCOP(=S)(Oc1ccc([N+](=O)[O-])cc1)c1ccccc1 (stereo not given),18.5%,–
CN(N=O)c1ccc([N+](=O)[O-])cc1,0.601%,–
O=C(CBr)OCc1ccccc1,4.3%,–
c1ccc(CN2CCNCC2)cc1,-13.5% [at 240 µM],–
ClP(Cl)(Cl)(Cl)Cl,4.06%,–
CCCCc1c(C)nc(NCC)nc1OS(=O)(=O)N(C)C,–,30.6 µM (active)
Cc1c(F)c(F)c(COC(=O)C2C(/C=C(\Cl)C(F)(F)F)C2(C)C)c(F)c1F (stereo not given),4.94%,–
